PubChem BioAssay AID624052 (National Center for Advancing Translational Sciences (NCATS), 2012)
Active and inactive are the calls of the source.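 How the source made its calls: active means IC50 at or below 10 µM; inconclusive means IC50 above 10 µM but below 20 µM; inactive means IC50 of 20 µM or more.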

The compounds below were run against Neuropeptide S receptor (Homo sapiens) (UniProt Q6W5P4) (assay: Robust Characterization of Calcium Signal Transduction Antagonists of the Neuropeptide S Receptor: SAR). Conditions: CHO-NPSR cells, NPS-induced calcium fluorescence (FDSS).
Text: Neuropeptide S receptor (NPSR), previously known as GPR154, is a recently de-orphanized G protein coupled receptor. Its endogenous ligand is the 20 amino acids peptide Neuropeptide S (NPS). […] NPS and its receptor are found in various tissues. Specifically they are highly expressed in brain areas that have been implicated in modulation of arousal, stress and anxiety. Central administration of NPS in mice produces an unusual profile of activity by inducing wakefulness and arousal, while at the same time suppressing anxiety. Therefore, NPSR may represent a novel drug target for the treatment of sleep and anxiety disorders. To identify NPSR antagonists, we developed a cell-based assay with transfected NPS receptor. NPS can stimulate the production of cAMP as well as release intracellular calcium in Chinese hamster ovary cells stably expressing NPS receptor. This change in intracellular calcium can be detected using a calcium indicator dye on a calcium imaging plate reader system (FDSS). This particular assay uses a high density of sampling across concentration-response space to establish more confidence estimates of potency. NIH Chemical Genomics Center [NCGC] NIH Molecular Libraries Probe Production centers Network [MLPCN] MLPCN Grant: DA026210 Assay Submitter (PI): Heilig, Markus Alexander
A Chinese hamster ovary (CHO) cell line stably expressing the NPS receptor (CHO-NPSR) was obtained from Dr. Heilig lab at NIAAA and maintained in F-12 Kaighn's media (Invitrogen, Carlsbad, CA, 21127) supplemented with 10 % FBS, 100 units/ml penicillin, 100 ug/ml streptomycin and 250 ug/ml geneticin at 37C, 5% CO2 in a humidified atmosphere. Before the assay, aliquots of cells were frozen and stored at -135C. The assay was performed on a FDSS-7000 kinetic plate reader in 1536-well format. For both agonist (1-220s) and antagonist (221-400s) phases, the maximums of kinetic fluorescence responses were converted separately into text files using the instrument's software data export utility. Data for agonist response were normalized to the controls for basal activity (DMSO only) and 100% activation (NPS). Data for antagonist response were normalized to the controls for basal activity (DMSO only) and 100% inhibition (No NPS control). AC50 values were determined from concentration-response data modeled with the standard Hill equation. NPS 1536-well FDSS assay protocol: (1) Frozen CHO-NPSR cells were thaw, washed once with fresh media and resuspended in F-12 Kaighn's media supplemented with 10 % FBS, 100 units/ml penicillin and 100 ug/ml streptomycin. Cells were plated at 3 ul/well (1200 cells) to black, clear-bottom, tissue-culture treated 1536-well plates, and then cultured at 37C, 5 % CO2 for 16 to 30 hours. […]

Sequence of Neuropeptide S receptor (Homo sapiens) (Q6W5P4 whole entry, looked up): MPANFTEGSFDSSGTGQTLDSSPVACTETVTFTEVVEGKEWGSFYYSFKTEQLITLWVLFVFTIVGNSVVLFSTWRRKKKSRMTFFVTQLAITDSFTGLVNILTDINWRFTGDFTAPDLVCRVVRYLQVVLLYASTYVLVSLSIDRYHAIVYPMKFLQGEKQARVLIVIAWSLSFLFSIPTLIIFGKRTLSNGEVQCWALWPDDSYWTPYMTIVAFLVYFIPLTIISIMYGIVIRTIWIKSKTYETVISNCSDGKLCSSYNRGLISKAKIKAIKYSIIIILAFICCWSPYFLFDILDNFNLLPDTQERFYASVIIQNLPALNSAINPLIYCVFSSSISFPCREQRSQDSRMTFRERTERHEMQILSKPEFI

IC50, active:
O=C1OC(c2ccccc2)(c2ccccc2)N2CCN(C(=O)NCc3ccc(F)cc3)CC12 (centres undefined) 570 nM
Cc1c(P(=S)(c2ccccc2)c2ccccc2)[n+]2ccccc2n1C/C=C/c1ccccc1 36.5 nM
CCC(C)(CCN1CCOCC1)N(Cc1cc2ccccc2n(C)c1=O)C(=O)C1CCCCC1 (centres undefined) 57.8 nM
COc1ccc(C2c3c(ncn(CCN4CCOCC4)c3=N)Oc3ccc4ccccc4c32)cc1OC (centres undefined) 4940 nM
